FAS TE block: FAS thioesterase domain inhibitors, primary screen, biochemical, fluorescence intensity, uHTS; Fatty acid synthase (Homo sapiens), P49327; AID 602261, 2012; inhibition, % at 15 µM; recombinant FAS-TE, OMFH fluorogenic substrate, fluorescence endpoint; actives 0.67% (n = 360,000);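 active = compounds whose normalised, plate-corrected inhibition of enzyme fluorescence in the single-dose primary screen is 50% or more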
ADAM10 inh: human ADAM10 inhibitors, primary screen, biochemical, QFRET, HTS | Disintegrin and metalloproteinase domain-containing protein 10 (Homo sapiens), O14672 | recombinant ADAM10, EDANS/DABCYL FRET peptide cleavage, 3 h | inhibition, % at 7 µM | actives 0.62% (n = 370,000);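 active = inhibition above a per-campaign cutoff equal to the mean of compounds falling between control-based bounds plus 3 SD, cut at about 20% in these data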
ADAM17 inh: ADAM17 inhibitors, primary screen, biochemical, QFRET; recombinant ADAM17, EDANS/DABCYL FRET peptide cleavage; inhibition, % at 6.95 µM; actives 0.83% (n = 370,000); AID 720648, 2013;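 active = inhibition above the mean of compounds lying between control limits plus 3 SD, set per campaign, cut at about 8.5% in these data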
NR3A LBD binder: binders of NR3A ligand-binding domain, primary screen, biophysical, differential scanning fluorimetry, uHTS. Glutamate receptor ionotropic, NMDA 3A (GRIN3A) ligand-binding domain. NR3A LBD differential scanning fluorimetry, Tm shift; 0% = protein alone, 100% = glycine-bound protein. Tm shift relative to glycine control, % at 25 µM. actives 2.5% (n = 340,000);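 active = melting temperature shift of at least 10% of the positive control shift, at one fixed dose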
HGIII-sPLA2 inh: human group III sPLA2 inhibitors, primary screen, biochemical, QFRET, BODIPY PC-A2 liposome substrate | QFRET BODIPY PC-A2 liposome hydrolysis, fluorescence | actives 0.56% (n = 370,000) | inhibition, % at 12.2 µM;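 active = inhibition above mean plus 3 SD of compounds lying within the high and low control bounds, cut at about 19% in these data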
Target sequence (Q9NZ20 whole entry, looked up): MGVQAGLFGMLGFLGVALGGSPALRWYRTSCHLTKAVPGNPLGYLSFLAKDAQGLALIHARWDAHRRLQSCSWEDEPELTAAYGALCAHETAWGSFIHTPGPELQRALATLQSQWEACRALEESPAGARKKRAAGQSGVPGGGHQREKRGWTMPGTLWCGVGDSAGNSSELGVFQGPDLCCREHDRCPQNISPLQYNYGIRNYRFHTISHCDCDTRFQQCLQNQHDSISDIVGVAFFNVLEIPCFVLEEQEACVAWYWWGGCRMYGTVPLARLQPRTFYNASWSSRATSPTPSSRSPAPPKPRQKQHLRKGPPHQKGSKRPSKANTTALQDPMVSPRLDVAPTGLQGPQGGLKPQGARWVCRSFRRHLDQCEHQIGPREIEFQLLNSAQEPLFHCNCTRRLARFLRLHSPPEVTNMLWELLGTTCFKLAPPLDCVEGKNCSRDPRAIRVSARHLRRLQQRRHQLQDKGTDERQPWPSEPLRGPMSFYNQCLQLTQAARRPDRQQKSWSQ
FAS-TE conf: FAS thioesterase domain inhibitors, confirmation, biochemical, fluorescence intensity, single concentration; recombinant FAS-TE, OMFH fluorogenic substrate; AID 624325, 2012; actives 45% (n = 2,300); shares compounds with FAS TE block; inhibition, % at 15 µM;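 active = compounds inhibiting the enzyme by at least 50% at 15 µM in any one of the replicates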
Hits are given with their value; - = inactive; . = no result shown. Hits are enriched below; roughly 4.3% of the tested compounds scored in any of these assays.

SMILES	FAS TE block	ADAM10 inh	ADAM17 inh	NR3A LBD binder	HGIII-sPLA2 inh	FAS-TE conf
Cc1nn(-c2ccccc2)c(C)c1-c1ccccc1O	-	-	-	-	-	.
COC(=O)[C@@]12CCCCN1[C@H](c1ccc(-c3ccc(Cl)c(Cl)c3)c(OC)c1)[C@H]1C(=O)N(C)C(=O)[C@H]12	60	-	-	-	-	-
O=C(/C=C/c1cccc([N+](=O)[O-])c1)N1CCN(c2ccccc2F)CC1	56.3	-	-	-	-	42.1
Cc1ccc(OCc2nn3c(C4CCCCC4)nnc3s2)cc1	.	-	-	.	-	.
Cc1ccc(S(=O)(=O)Nc2ccc3c(c2)CC(=O)N([C@H](C)CO)C[C@@H](C)[C@H](CN(C)S(=O)(=O)c2ccccc2)O3)cc1	-	-	-	-	-	.
C[C@H](CO)N1C[C@H](C)[C@@H](CN(C)S(=O)(=O)c2ccccc2)Oc2c(NC(=O)C3CCCCC3)cccc2C1=O	-	-	-	-	-	.
COc1ccc(NC(=O)N2CCCC(c3nc(-c4ccc(OC)cc4)no3)C2)cc1 (configuration not stated)	-	-	-	-	-	.
C[C@@H]1CN([C@H](C)CO)C(=O)c2cccc(NC(=O)NC3CCCCC3)c2O[C@@H]1CN(C)C(=O)Nc1ccc(C(F)(F)F)cc1	76.9	.	.	-	.	70.0
O=C(OCc1cccc(C(F)(F)F)c1)c1cc([N+](=O)[O-])ccc1N1CCOCC1	58.4	-	-	-	-	45.9
CCOC(=O)[C@]12CCCCC/C=C\1N(Cc1ccc(OC)cc1)C(=O)[C@H]2CC(=O)NCCC(C)C	.	-	-	.	-	.
Cc1noc(NS(=O)(=O)c2ccc(NC(=O)c3ccc(N4C(=O)c5ccccc5C4=O)cc3)cc2)c1C	-	-	-	-	-	.
COc1cccc(-c2cnc3c(NC=O)cc(-c4ccc(S(C)(=O)=O)cc4)cn23)c1	55	-	-	.	-	56
CC(NC(=O)C12CC3CC(CC(C3)C1)C2)C(=O)N/N=C/C1=C(N2CCOCC2)C(=C\c2ccccc2)/CC1 (configuration not stated)	71	-	-	-	-	-
CN(CCOC(=O)c1occ2ccccc12)C1CN(Cc2cn(Cc3ccccc3Cl)nn2)S(=O)(=O)C1 (configuration not stated)	.	-	-	.	-	.
O=S(=O)(c1ccccc1)c1nnn2c1nc(NC1CCN(Cc3ccccc3)CC1)c1ccccc12	82	-	-	-	-	79
CCN(C(=O)COC(=O)c1cc([N+](=O)[O-])ccc1N1CCOCC1)C1CCCCC1	86	-	-	-	-	92
CC1=C2NC(N)=[N+](Cc3ccccc3)CC2n2c(=O)n(-c3ccccc3)c(=O)n2C1 (configuration not stated)	.	-	-	.	-	.
CCOc1ccc(CCNC(=O)c2cc3ccsc3n2C)cc1OC	.	-	-	.	-	.
COC(=O)[C@H]1C[C@@]2(c3ccccc3)c3ccccc3N(S(=O)(=O)c3ccccc3)[C@H]2N1	.	-	-	.	-	.
Cc1ccccc1CN1CCCCC(NC(=O)Nc2cccc(F)c2)C1=O (configuration not stated)	.	-	-	.	-	.
COc1cccc(NC(=O)Nc2nc3ncccn3c2-c2ccc(F)c(F)c2)c1	.	-	-	.	-	.
CC(=O)c1cc(C#N)c(SCCC(C)C)nc1C	56.3	.	.	-	.	-
Cc1cccc(NS(=O)(=O)c2nnc(NC(=O)c3ccc(Cl)cc3)s2)c1	-	-	-	-	-	.
